Reference: PubChem BioAssay (EPA / NIEHS)
Inconclusive results are not listed. A structure can be active in one record and inactive in another. Activity calls are given as the source filed them. The calls were made as follows: active = hit-call score of the fitted dose curve at least 0.9, where 1 is the maximum; inconclusive = response in the unintended direction; inactive = score below 0.9.

Key:
[1] = test system: zebrafish Estrogen Receptor (ER2a), gene 317734; assay: ATG_zfER2a_XSP2: Attagene TRANS-FACTORIAL Multi-Species (XSP2) HepG2 Assay for zebrafish Estrogen Receptor (ER2a) (AID 2283818);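 also: hits raise reporter mRNA so AC50 reflects activation of zebrafish ER2a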
Procedure, shortened: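 HepG2 cells transiently transfected with GAL4-UAS reporter units and chimeric zebrafish ER2a-Gal4, exposed 24 h; medium contains 3 nM 6-alpha-fluorotestosterone and 1.5 nM norgestrel. Reporter mRNA quantified by RT-PCR, HpaI digestion, capillary electrophoresis; gain versus DMSO.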

[2] = ATG_M_19_XSP2: Attagene TRANS-FACTORIAL Multi-Species (XSP2) HepG2 Assay for M32 Transcription Factor (Internal Marker) (AID 2283822)
Procedure, shortened: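 Internal background marker in a multi-species nuclear receptor TRANS panel: transfected HepG2 cells exposed 24 h, with 3 nM 6-alpha-fluorotestosterone and 1.5 nM norgestrel present. Readout is RT-PCR of reporter transcripts resolved by capillary electrophoresis, gain-of-signal versus DMSO.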

[3] = test system: chicken Androgen Receptor (AR), gene 422165; assay: ATG_chAR_XSP2: Attagene TRANS-FACTORIAL Multi-Species (XSP2) HepG2 Assay for chicken Androgen Receptor (AR) (AID 2283819);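 also: hits raise reporter mRNA above DMSO so potency is for activation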
Procedure, shortened: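 HepG2 cells transiently transfected with chicken AR–GAL4 chimeric reporter constructs, stimulated with 3 nM 6-alpha-fluorotestosterone plus 1.5 nM norgestrel, dosed 24 h. Reporter mRNA quantified by RT-PCR and capillary electrophoresis; gain of signal fitted versus DMSO.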

[4] = molecular target: Estrogen receptor (Homo sapiens) (UniProt P03372); assay: ATG_hERa_XSP2: Attagene TRANS-FACTORIAL Multi-Species (XSP2) HepG2 Assay for human Estrogen Receptor (ERa) (AID 2283827)
Sequence of Estrogen receptor (Homo sapiens) (P03372 whole entry, looked up, the tested form may be a part): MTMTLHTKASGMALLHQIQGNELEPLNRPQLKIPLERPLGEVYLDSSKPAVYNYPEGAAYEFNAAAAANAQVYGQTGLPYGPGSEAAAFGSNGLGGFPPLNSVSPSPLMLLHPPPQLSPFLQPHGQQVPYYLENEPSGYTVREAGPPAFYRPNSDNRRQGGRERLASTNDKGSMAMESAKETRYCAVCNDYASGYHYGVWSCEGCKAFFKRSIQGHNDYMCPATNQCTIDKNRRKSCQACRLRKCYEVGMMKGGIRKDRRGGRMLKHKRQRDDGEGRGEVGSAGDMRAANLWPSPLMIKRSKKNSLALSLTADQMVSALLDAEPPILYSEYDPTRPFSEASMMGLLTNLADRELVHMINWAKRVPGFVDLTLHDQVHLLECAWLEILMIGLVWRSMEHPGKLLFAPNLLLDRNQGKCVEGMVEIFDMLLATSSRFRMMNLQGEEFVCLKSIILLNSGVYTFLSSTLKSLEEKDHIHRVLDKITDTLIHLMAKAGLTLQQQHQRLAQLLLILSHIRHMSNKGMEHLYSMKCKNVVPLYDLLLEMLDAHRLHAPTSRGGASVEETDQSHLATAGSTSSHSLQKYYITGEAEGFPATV
Procedure, shortened: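 HepG2 cells transiently transfected with multiplexed GAL4-UAS reporters driven by chimeric receptor-Gal4 proteins, dosed 24 h with 3 nM 6-alpha-fluorotestosterone and 1.5 nM norgestrel present. Reporter mRNA by RT-PCR and capillary electrophoresis; gain-of-signal fit versus DMSO.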

In the case of Oc1ccc2c(c1)-c1ccccc1C2, the AC50 [1] was 2.55 µM (active) and the outcome [1] was “inactive”.

With Clc1nc(Cl)c(Cl)c(Cl)c1Cl the outcome [1] was “inactive” and the outcome [2] was “inactive”.

In the case of O=P(OC(CCl)CCl)(OC(CCl)CCl)OC(CCl)CCl, the outcome [3] was “inactive” and the AC50 [4] was 7.39 µM (active).
